# From PubChem BioAssay (NCATS)
# Values joined by “and” are separate entries in the source; they are usually repeats but may differ in a detail not shown here. Equal values may be shown once. Records with an inconclusive call do not appear. Active and inactive are the calls of the source. Calls come from the whole dose curve; as a rule, active = well fitted inhibition curve with a large enough effect; inconclusive = small, poorly fitted or top-dose-only effect; inactive = flat fitted curve, though single readings scatter.
# Tested on: KB-3-1
# Test: Cytotoxic Profiling of Annotated Libraries Using Quantitative High-Throughput Screening (AID 1296008); note: nearly all actives have a fitted effect of over 60% in size
# Details: Five cell lines viability, CellTiter-Glo ATP luminescence, 48-72 h; max response: stronger effect = lower value
# Description: Cell-based phenotypic screening is a commonly used approach to discover biological pathways, novel drug targets, chemical probes and high-quality hit-to-lead molecules. Many hits identified from high-throughput screening campaign are ruled out through a series of follow-up potency, selectivity/specificity, and cytotoxicity assays. Prioritization of molecules with little or no cytotoxicity for a more in-depth downstream evaluation influence the future direction of projects, so cytotoxicity profiling of the screening libraries at early stage is essential for increasing the likelihood of candidate success. […] For the annotated library, we also examined the primary targets and mechanistic pathways regularly associated with cell death. To our knowledge, this is the first study to use high-throughput screening to profile large libraries for cytotoxicity assessment in both normal and cancer cell lines. In summary, the results generated here constitutes a valuable resource for the scientific community and provides insight on identifying cytotoxic compounds with particular mechanisms of action, and prioritizing compounds with suitable cytotoxicity profile for further evaluation.
# A pintool (Kalypsys) was used to transfer 23 nL of compound solution to the 1536-well assay plates. After 48 or 72 hr incubation at 37 degree Celsius, 5% CO2 and 95% humidity, 2.5 uL of CellTiter-Glo (Promega) was dispensed into each well using a dispenser (Aspect Automation, St. Paul, MN) with solenoid valves (Lee Valves, Westbrook CT). Plates were left at room temperature for 10 min before imaging the ATP-coupled luminescence using a ViewLux microplate imager (PerkinElmer, Waltham, MA).
# % is set by controls: 0 for no effect and ±100 for the full control effect.
Compound,max response,outcome
N=c1ccn2c(n1)O[C@H]1[C@H](O)[C@@H](CO)O[C@H]12,33.6% (inactive),–
c1ccc2sc(SN3CCOCC3)nc2c1,0.575% (inactive),–
CC(=O)O[C@H]1C[C@@]2(C)[C@@H](C[C@@H](O)[C@H]3[C@@]4(C)CC[C@@H](O)[C@@H](C)[C@@H]4CC[C@@]32C)/C1=C(\CCC=C(C)C)C(=O)O,-11.2% (inactive),inactive
C[S+](CC[C@H](N)C(=O)O)C[C@H]1O[C@@H](n2cnc3c(N)ncnc32)[C@H](O)[C@@H]1O (stereo not given in full),16.4% (inactive) and -2.48% (inactive),–
O=C(O)/C=C/C(O)c1ccc(Cl)cc1 (stereo not given),-6.79% (inactive),–
CC1(C)[C@@H](O)CC[C@]2(C)[C@H]3C(=O)C=C4[C@@H]5C[C@@](C)(C(=O)O)CC[C@]5(C)CC[C@@]4(C)[C@]3(C)CC[C@@H]12,9.23% (inactive) and -7.89% (inactive),inactive
N=C(N)N,-12.6% (inactive),–
O=C(OCc1ccccc1)c1ccccc1,3.34% (inactive),–
C=CC(N)CCC(=O)O (stereo not given),3.37% (inactive),–
CO/N=C(\C(=O)N[C@@H]1C(=O)N2C(C(=O)O)=C(COC(C)=O)CS[C@H]12)c1csc(N)n1 (stereo in doubt),-7.91% (inactive),–
CCCCCCCCCCCC(=O)[O][Sn]([CH2]CCC)([CH2]CCC)[O]C(=O)CCCCCCCCCCC,-5.63% (inactive),–
CCCOC(=O)c1ccc(O)cc1,-6.63% (inactive) and -13.7% (inactive),–
COc1cc(/C=C/C(=O)N2CCN(CC(=O)N3CCCC3)CC2)cc(OC)c1OC,5.58% (inactive),inactive
CCOC(=O)c1ccccc1O,-11.3% (inactive) and -16.2% (inactive),–
CCOc1ccc2nc(S(N)(=O)=O)sc2c1,8.76% (inactive),–
O=C(O)Cc1ccc(-c2ccccc2)cc1,-5.98% (inactive),–
O=C(CS)Nc1ccccc1,-19% (inactive),–

Compound,max response,outcome
CN1[C@@H]2CC[C@H]1CC(OC(c1ccccc1)c1ccccc1)C2 (stereo not given in full),-4.67% (inactive) and 6.16% (inactive) and -6.04% (inactive),inactive
COC(=O)[C@H]1[C@H]2C[C@@H]3c4[nH]c5cc(OC)ccc5c4CCN3C[C@H]2C[C@@H](OC(=O)/C=C/c2cc(OC)c(OC)c(OC)c2)[C@@H]1OC,-8.17% (inactive),inactive
C#CC1(O)CC[C@H]2[C@@H]3CCC4=CCCC[C@@H]4[C@H]3CC[C@@]21C (stereo not given in full),-2.21% (inactive),–
CC1(C)S[C@@H]2[C@H](NC(=O)[C@H](NC(=O)N3CCN(S(C)(=O)=O)C3=O)c3ccccc3)C(=O)N2[C@H]1C(=O)O,1.37% (inactive),inactive
Cc1ccc(O)c(-n2nc3ccccc3n2)c1,-10.3% (inactive),–
C[C@H](O)[C@H](O)[C@H]1CNc2nc(N)[nH]c(=O)c2N1,14% (inactive),inactive
Fc1ccc2[nH]c(CN3CCN(c4ccccn4)CC3)cc2c1,-22.6% (inactive),–
COc1cc(/C=C/C(=O)CC(=O)/C=C/c2ccc(O)c(OC)c2)ccc1O,44.3% (inactive),–
NCCO,-25.6% (inactive),–
Nc1ccc(O)c(C(=O)O)c1,2.58% (inactive),–
CN(C)c1ccc(C(=C2C=CC(=[N+](C)C)C=C2)c2ccccc2)cc1,-1.13% (inactive),–
C/C(=N\O)c1ccc(OCC(=O)N2CCCCC2)cc1,–,inactive
CC[C@H]1OC(=O)[C@H](C)[C@@H](O[C@H]2C[C@@](C)(OC)[C@@H](O)[C@H](C)O2)[C@H](C)[C@@H](O[C@@H]2O[C@H](C)C[C@H](N(C)C)[C@H]2O)[C@](C)(O)C[C@@H](C)C(=O)[C@H](C)[C@@H](O)[C@]1(C)O,12% (inactive) and -5.16% (inactive),–
Nc1ccc([N+](=O)[O-])cc1O,10.6% (inactive),–
CC(=O)SCC(CC(=O)c1ccc(C)cc1)C(=O)O (stereo not given),–,inactive
COc1cc(NC(C)CCCN)c2ncccc2c1 (stereo not given),20.7% (inactive),–
